In the assay the test system is Trichuris muris adult worms. The assay is described as follows: mean motility score (Paragon pixel variance) of adult worms (arbitrary units); higher = more motile worms, i.e. less anthelmintic effect; extreme values may be limits of the assay. The conditions noted are these: 100 µM; 24 h. The essentials: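 Adult Trichuris muris worms were collected from infected NOD SCID mice and placed one per well in 96-well plates containing 100 μL RPMI-1640 with antibiotics and drug at 100 μM (1% v/v DMSO), then incubated for 24 h at 37°C and 5% CO2. Each plate was filmed on an automated phenotyping platform, capturing 200 frames 100 ms apart. The motility score came from Paragon pixel-variance analysis and was averaged over replicate wells. Every drug was tested with three worms in three wells on three separate occasions, alongside vehicle and positive controls.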
`CCCN1CCCC[C@H]1C(=O)Nc1c(C)cccc1C` [ropivacaine]: the mean motility score was 2600.

With `Nc1nc(N)c2nc(-c3ccccc3)c(N)nc2n1` [triamterene], the mean motility score was 2070.

In turn, `N=C(N)NCCC[C@H](N)C(=O)O` [arginine] returned a mean motility score of 2980.

In turn, `COc1cc2ncnc(Nc3ccc(F)c(Cl)c3)c2cc1OCCCN1CCOCC1` [gefitinib] came in with a mean motility score of 1080.

Values taken from the supplement of paper PMC10503962.
